Assay results reported in PubChem BioAssay (NCATS).
Results filed as inconclusive are left out. Activity calls are given as the source filed them. Calls follow the shape of the dose curve; as a rule, active = well fitted curve in the direction sought with a large enough effect; inconclusive = small, poorly fitted or top-dose-only effect, or another doubt; inactive = no such curve, though single readings can be large; an effect the other way counts as inactive or inconclusive. Non-standard residues stand in square brackets, D forms with d. Residues, ends and D or L forms follow the SMILES beside them. *: point of attachment. Nva = CCC[C@H](N)C(=O)O; Cbz = O=C(OCc1ccccc1)*

Assay: qHTS of pediatric cancer cell lines to identify multiple opportunities for drug repurposing: Confirmatory screen for OHS-50 cells (AID 1347128);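 also: compound exposure lasted 48 h at 37 degrees C; nearly all actives have a fitted effect of over 55% in size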
Conditions: OHS-50 osteosarcoma cells viability; series mostly up to 45.9 µM
Method in brief: (§1)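 Cells (500-1,000/well) rested 5 h, then received compounds for 48 h; metabolically active cells were measured by CellTiter-Glo luminescence. Final concentrations spanned up to 46 µM (MIPE, 11-point) or 0.59 nM-46 µM (NPC, 8-point) in primary screens, 11-point in follow-ups.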
Potency is read from the fitted curve at half-maximal effect.

Row | Compound | Potency
1 | Cc1ncc(-c2ccnc(Nc3ccc(S(C)(=O)=O)cc3)n2)n1C(C)C | 3290 nM (active)
2 | O=C(C=CC=Cc1ccc2c(c1)OCO2)N1CCCCC1 | inactive
3 | C[C@H](NCc1ccc2c(c1)nc(NC(=O)c1ccc(-c3cn[nH]c3)s1)n2CCc1ccccc1)C(C)(C)C | 1470 nM (active)
4 | CCCCC(=O)O[C@]1(C(=O)CO)[C@@H](C)C[C@H]2[C@@H]3CCC4=CC(=O)C=C[C@]4(C)[C@@]3(F)[C@@H](O)C[C@@]21C | inactive
5 | C[C@H]1[C@@H](OC(=O)CCC(=O)O)O[C@@H]2O[C@@]3(C)CC[C@@H]4[C@H](C)CC[C@@H]1[C@@]24OO3 | 3290 nM (active)
6 | Cn1cc(CNCC2CCN(c3ncc(C(=O)NO)cn3)CC2)c2ccccc21 | 131 nM (active)
7 | CC(C(C)N1CC(=O)NC(=O)C1)N1CC(=O)NC(=O)C1 (stereo unspecified) | inactive
8 | CC[C@]12C=CCN3CC[C@@]4(c5cc([C@@]6(C(=O)OC)C[C@H]7C[C@@H](C(C)(F)F)CN(Cc8c6[nH]c6ccccc86)C7)c(OC)cc5N(C)[C@H]4[C@@](O)(C(=O)OC)[C@H]1OC(C)=O)[C@@H]32 | inactive
9 | Oc1cc(-c2nc(-c3ccccc3)[nH]c2-c2ccncc2)ccc1Cl | 18500 nM (active)
10 | O=S(=O)(O)CCSSCCS(=O)(=O)O | inactive
11 | CC(C)N1[N]C(=C2C=c3cc(O)ccc3=N2)c2c(N)ncnc21 | 5220 nM (active)
12 | COC(=O)[C@@H]1[C@H]2C[C@@H]3c4[nH]c5ccccc5c4CCN3C[C@@H]2CC[C@@H]1O | inactive
13 | O=C1NC(=O)C(=Cc2ccc3nccc(-c4ccncc4)c3c2)S1 | 7370 nM (active)
14 | Oc1ccc(-c2ccc(-c3cc(Nc4cccc(CNC5CC5)c4)n[nH]3)cc2)c(O)c1 | 1470 nM (active)
15 | COc1cccc2c1C(=O)c1c(O)c3c(c(O)c1C2=O)C[C@@](O)(C(=O)CO)C[C@H]3O[C@H]1C[C@H](N)[C@H](O)[C@H](C)O1 | 2610 nM (active)
16 | CNC(=O)c1ccc(Nc2cc(Nc3ccccc3S(=O)(=O)C(C)C)c3cc[nH]c3n2)nc1 | 8270 nM (active)
17 | Cc1cnc(Nc2ccc(N3CCN(C)CC3)cc2)nc1Nc1cccc(S(=O)(=O)NC(C)(C)C)c1 | 2930 nM (active)
18 | O=C(O)C[C@H](O)C[C@H](O)C=Cc1c(C2CC2)nc2ccccc2c1-c1ccc(F)cc1 | 10400 nM (active)
19 | CCN(CC)CCNC(=O)c1c(C)[nH]c(C=C2C(=O)Nc3ccc(F)cc32)c1C | 10700 nM (active)
20 | C=CC(=O)Nc1cccc(Nc2nc(NC3CCC(N(C)C)CC3)nc3c2ncn3C(C)C)c1 (stereo unspecified) | 2080 nM (active)
21 | C=C1C(=CC=C2CCC[C@]3(C)[C@@H]([C@H](C)CCCC(C)(C)O)CC[C@@H]23)C[C@@H](O)C[C@@H]1O | inactive
22 | CN[C@H]1[C@@H](O)[C@@H]2O[C@@H]3O[C@H](C)CC(=O)[C@]3(O)O[C@@H]2[C@@H](NC)[C@H]1O | inactive
23 | CCC[C@@H](C=O)NC(=O)[C@H](CC(C)C)NC(=O)[C@H](CC(C)C)NC(=O)OCc1ccccc1 (Cbz-Leu-Leu-[Nva]-aldehyde) | 2330 nM (active)
24 | CC(C)(O)Cn1c(NC(=O)c2ccc(-c3cn[nH]c3)s2)nc2cc(CN3CCOCC3)ccc21 | 827 nM (active)
25 | COc1cccc2c1C(=O)c1c(O)c3c(c(O)c1C2=O)C[C@@](O)(C(=O)CO)C[C@@H]3O[C@H]1C[C@H](N)[C@@H](O)[C@H](C)O1 | 1470 nM (active)
26 | CC[C@@]1([C@@H]2O[C@@H]([C@H]3O[C@@](O)(CO)[C@H](C)C[C@H]3C)C[C@H]2C)CC[C@H]([C@]2(C)CC[C@]3(C[C@H](O)[C@@H](C)[C@@H]([C@@H](C)[C@@H](OC)[C@H](C)C(=O)O)O3)O2)O1 | 456 nM (active)
27 | C[C@@]12C(=O)OC(=O)[C@@]1(C)C1CCC2O1 | 4650 nM (active)

Assay: qHTS of pediatric cancer cell lines to identify multiple opportunities for drug repurposing: Confirmatory screen for SK-N-SH cells (AID 1347129);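 also: cells exposed to compound for 48 h before viability read; nearly all actives have a fitted effect of over 60% in size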
Conditions: SK-N-SH neuroblastoma cell viability; series mostly up to 46.1 µM
Method in brief: as §1

Row | Compound | Potency
28 | Cc1ncc(-c2ccnc(Nc3ccc(S(C)(=O)=O)cc3)n2)n1C(C)C | 4180 nM (active)
29 | O=C(C=CC=Cc1ccc2c(c1)OCO2)N1CCCCC1 | inactive
30 | C[C@H](NCc1ccc2c(c1)nc(NC(=O)c1ccc(-c3cn[nH]c3)s1)n2CCc1ccccc1)C(C)(C)C | 833 nM (active)
31 | CCCCC(=O)O[C@]1(C(=O)CO)[C@@H](C)C[C@H]2[C@@H]3CCC4=CC(=O)C=C[C@]4(C)[C@@]3(F)[C@@H](O)C[C@@]21C | inactive
32 | Cn1cc(CNCC2CCN(c3ncc(C(=O)NO)cn3)CC2)c2ccccc21 | 469 nM (active)
33 | CC(C(C)N1CC(=O)NC(=O)C1)N1CC(=O)NC(=O)C1 (stereo unspecified) | inactive
34 | CC[C@]12C=CCN3CC[C@@]4(c5cc([C@@]6(C(=O)OC)C[C@H]7C[C@@H](C(C)(F)F)CN(Cc8c6[nH]c6ccccc86)C7)c(OC)cc5N(C)[C@H]4[C@@](O)(C(=O)OC)[C@H]1OC(C)=O)[C@@H]32 | inactive
35 | O=S(=O)(O)CCSSCCS(=O)(=O)O | inactive
36 | COC(=O)[C@@H]1[C@H]2C[C@@H]3c4[nH]c5ccccc5c4CCN3C[C@@H]2CC[C@@H]1O | inactive
37 | O=C1NC(=O)C(=Cc2ccc3nccc(-c4ccncc4)c3c2)S1 | 4180 nM (active)
38 | Oc1ccc(-c2ccc(-c3cc(Nc4cccc(CNC5CC5)c4)n[nH]3)cc2)c(O)c1 | inactive
39 | COc1cccc2c1C(=O)c1c(O)c3c(c(O)c1C2=O)C[C@@](O)(C(=O)CO)C[C@H]3O[C@H]1C[C@H](N)[C@H](O)[C@H](C)O1 | 590 nM (active)
40 | CNC(=O)c1ccc(Nc2cc(Nc3ccccc3S(=O)(=O)C(C)C)c3cc[nH]c3n2)nc1 | 5900 nM (active)
41 | Cc1cnc(Nc2ccc(N3CCN(C)CC3)cc2)nc1Nc1cccc(S(=O)(=O)NC(C)(C)C)c1 | 2350 nM (active)
42 | O=C(O)C[C@H](O)C[C@H](O)C=Cc1c(C2CC2)nc2ccccc2c1-c1ccc(F)cc1 | 1320 nM (active)
43 | CCN(CC)CCNC(=O)c1c(C)[nH]c(C=C2C(=O)Nc3ccc(F)cc32)c1C | 9590 nM (active)
44 | C=CC(=O)Nc1cccc(Nc2nc(NC3CCC(N(C)C)CC3)nc3c2ncn3C(C)C)c1 (stereo unspecified) | 2960 nM (active)
45 | C=C1C(=CC=C2CCC[C@]3(C)[C@@H]([C@H](C)CCCC(C)(C)O)CC[C@@H]23)C[C@@H](O)C[C@@H]1O | inactive
46 | CN[C@H]1[C@@H](O)[C@@H]2O[C@@H]3O[C@H](C)CC(=O)[C@]3(O)O[C@@H]2[C@@H](NC)[C@H]1O | inactive
47 | CCC[C@@H](C=O)NC(=O)[C@H](CC(C)C)NC(=O)[C@H](CC(C)C)NC(=O)OCc1ccccc1 (Cbz-Leu-Leu-[Nva]-aldehyde) | 1320 nM (active)
48 | CC(C)(O)Cn1c(NC(=O)c2ccc(-c3cn[nH]c3)s2)nc2cc(CN3CCOCC3)ccc21 | 1320 nM (active)
49 | COc1cccc2c1C(=O)c1c(O)c3c(c(O)c1C2=O)C[C@@](O)(C(=O)CO)C[C@@H]3O[C@H]1C[C@H](N)[C@@H](O)[C@H](C)O1 | 332 nM (active)
50 | CC[C@@]1([C@@H]2O[C@@H]([C@H]3O[C@@](O)(CO)[C@H](C)C[C@H]3C)C[C@H]2C)CC[C@H]([C@]2(C)CC[C@]3(C[C@H](O)[C@@H](C)[C@@H]([C@@H](C)[C@@H](OC)[C@H](C)C(=O)O)O3)O2)O1 | 645 nM (active)
51 | C[C@@]12C(=O)OC(=O)[C@@]1(C)C1CCC2O1 | 5900 nM (active)
